Several values for one entry are separate records, joined by “and”; a condition that tells them apart may be missing. Identical values can stand only once. Counter-ions that a name gives are not always drawn.
Key:
Assay in all cases: cell viability relative to vehicle control; higher = less cytotoxic
Conditions in all cases: 10 µM
K562 = system: K562
Outline: (§1)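 Each screen used CRISPR-edited mutant and wild-type clones from four leukaemia lines. Compounds were acoustically dispensed at a single 10 µM dose, and CellTiter-Glo luminescence was read after 48 h with the supernatant first removed. Viability was analysed in Genedata Screener and given as percent of the on-plate vehicle control.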

MARIMO = system: MARIMO
Outline: as §1

MOLM14 = system: MOLM14
Outline: as §1

OCI-AML2 = system: OCI-AML2
Outline: as §1

Structure (SMILES)	cell viability (K562; SRSF2 genotype: SRSF2 P95H/wt)	cell viability (K562; SRSF2 genotype: SRSF2 wt/wt)	cell viability (MARIMO; SRSF2 genotype: SRSF2 P95H/wt)	cell viability (MARIMO; SRSF2 genotype: SRSF2 wt/wt)	cell viability (MOLM14; SRSF2 genotype: SRSF2 P95H/wt)	cell viability (MOLM14; SRSF2 genotype: SRSF2 wt/wt)	cell viability (OCI-AML2; SRSF2 genotype: P95H/wt)	cell viability (OCI-AML2; SRSF2 genotype: wt/wt)
O=C(Cn1nnc(-c2ccncc2)c1-c1ccccc1)Nc1ccc(-c2ccccc2)cn1	58% and 48.3%	57.6%	51.6%	53.3%	54.6%	51.1%	35.9%	40.8%
O=C(Cc1ccc(-c2ccc(OCCN3CCOCC3)cc2)cn1)NCc1ccccc1	10.7% and 34.3%	33%	6.74%	9.4%	1.55%	2.72%	4.61%	8.35%
C[C@@H]1CC[C@@]2(NC1)O[C@H]1C[C@H]3[C@@H]4CC=C5C[C@@H](O[C@@H]6O[C@H](CO)[C@@H](O[C@@H]7O[C@@H](C)[C@H](O)[C@@H](O)[C@H]7O)[C@H](O)[C@H]6O)CC[C@]5(C)[C@H]4CC[C@]3(C)[C@H]1[C@@H]2C [Khasianine]	104% and 102%	103%	102%	104%	104%	102%	104%	107%
C=CCNC1=C2C[C@@H](C)C[C@H](OC)[C@H](O)[C@@H](C)/C=C(\C)[C@H](OC(N)=O)[C@@H](OC)/C=C\C=C(/C)C(=O)NC(=CC1=O)C2=O [17-AAG (Tanespimycin)]	20.1% and 29.1%	25%	27.3%	24.3%	1.11%	1.2%	18.8%	20.6%
O=C(O)CCc1ccc(O)cc1O [Hydroumbellic acid]	96% and 92.8%	90.8%	95.6%	104%	100%	100%	93.3%	106%
Cc1cc(N2CCN([C@@H]3CN[C@H](C(=O)N4CCSC4)C3)CC2)n(-c2ccccc2)n1 [Teneligliptin hydrobromide]	90.4% and 78%	83.5%	86.8%	95.5%	84.8%	89%	94.2%	91.8%
Cc1cccc(Oc2cnc(=O)[nH]c2)c1	97.7% and 96%	99.4%	94.2%	97%	100%	97.4%	103%	101%
Cc1cn([C@H]2O[C@@H](CO)[C@H](O)[C@H]2F)c(=O)[nH]c1=O [Clevudine (Levovir)]	91.2% and 95.1%	99.5%	91.2%	92.2%	101%	97.9%	99.6%	88.1%
Cc1nc2ccc(-n3ncc(C(=O)c4cc5ccccc5[nH]4)c3N)cc2[nH]1	73.6% and 86.9%	76.5%	90.6%	103%	41.2%	47.5%	42.6%	43.7%
C=C1CCN([C@H](C)[C@](O)(Cn2cncn2)c2ccc(F)cc2F)CC1 [Efinaconazole]	86.9% and 94%	96.9%	76.3%	88.3%	85.8%	95.8%	82.2%	83.5%
Cc1c[nH]c(=O)[nH]c1=O [Thymine]	99.9% and 101%	96.8%	101%	95.1%	109%	102%	106%	101%
C=C1C[C@@]23CC[C@H]4[C@@](C)(CCC[C@@]4(C)C(=O)O)[C@@H]2CC[C@]1(O[C@@H]1O[C@@H](CO)[C@@H](O)[C@H](O)[C@@H]1O[C@@H]1O[C@@H](CO)[C@@H](O)[C@H](O)[C@@H]1O)C3 [Steviolbioside]	111% and 108%	107%	114%	99.5%	118%	110%	104%	103%
Cc1ccc(-n2nc(C(C)(C)C)cc2NC(=O)Nc2ccc(OCCN3CCOCC3)c3ccccc23)cc1 [BIRB 796 (Doramapimod)]	80.2% and 83.8%	92.3%	81.8%	104%	81.4%	88.1%	93.7%	101%
Cc1ccc(C(=O)Nc2ccc(Oc3cc4cnn(C)c4cc3-c3cn[nH]c3)c(F)c2)c(=O)n1-c1ccc(F)cc1	82.9% and 87.4%	87.2%	88.5%	103%	8.56%	12.4%	27.6%	31.6%
C1=N/C2=N/c3ccc(OCCN4CCCC4)c(c3)COC/C=C/COCc3cccc(c3)C(=C1)N2 [Pacritinib (SB1518)]	3.78% and 2.31%	4.47%	0.41%	0.42%	0.21%	0.25%	0.2%	0.32%
COc1cccc2c1C(=O)c1c(O)c3c(c(O)c1C2=O)C[C@@](O)(C(=O)CO)C[C@@H]3O[C@H]1C[C@H](N)[C@@H](O)[C@H](C)O1 [Epirubicin Hydrochloride]	4.6% and 11.6%	7.29%	4.26%	2.14%	1.38%	0.76%	1.59%	11.3%
CO[C@H]1C(=O)[C@]2(C)[C@@H](OC)C[C@H]3OC[C@@]3(OC(C)=O)[C@H]2[C@H](OC(=O)c2ccccc2)[C@]2(O)C[C@H](OC(=O)[C@H](O)[C@@H](NC(=O)OC(C)(C)C)c3ccccc3)C(C)=C1C2(C)C [Cabazitaxel (Jevtana)]	24.8% and 36.9%	36.7%	7.53%	5.43%	8.88%	4.79%	7.39%	16%
O=C1CC(c2c[nH]c3ccc(F)cc23)C(=O)N1 (stereo not given)	103%	111%	100%	102%	103%	108%	100%	101%
CC(C)(C)c1cc(NC(=O)Nc2ccc(Oc3ccnc4[nH]c(=O)cnc34)cc2F)n(-c2ccccc2)n1	30% and 44%	25.7%	14.6%	9.05%	7.07%	2.65%	6.64%	15.8%
C[n+]1c2ccccc2nc2ccccc21 [Phenazine methosulfate]	6.28% and 2.85%	13.5%	4.9%	8.06%	2.87%	1.78%	2.71%	4.56%
